Values joined by “and” are separate entries in the source; they are usually repeats but may differ in a detail not shown here. Identical values can stand only once. Records with an inconclusive call do not appear. Some compounds were tested as several samples or in several runs, with calls that do not always agree. Active and inactive are the calls of the source. The calls were made as follows, unless noted: active = hit-call score of the fitted dose curve at least 0.9, where 1 is the maximum; inactive = score below 0.9.
Assays:
[1] = target: Glucocorticoid receptor (Homo sapiens) (UniProt P04150); assay: ATG_GR_TRANS: Attagene TRANS-FACTORIAL HepG2 Assay for human Glucocorticoid Receptor (GR) (AID 2282978; active = hit-call score of the fitted dose curve at least 0.9, where 1 is the maximum;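 also: activators score as hits since higher reporter transcript over DMSO is fitted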); conditions: HepG2 Attagene TRANS GR reporter, mRNA transcription
Summary of the method: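 Exogenous NR-GAL4 fusion activity was assessed through induced GAL4-UAS reporter transcripts in transfected human HepG2 cells, quantified after 24 h by RT-PCR and fluorescent capillary electrophoresis with DMSO as baseline.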

[2] = target: Oxysterols receptor LXR-beta (Homo sapiens) (UniProt P55055); assay: ATG_LXRb_TRANS: Attagene TRANS-FACTORIAL HepG2 Assay for human Liver X Receptor beta (LXRb) (AID 2282981; active = hit-call score of the fitted dose curve at least 0.9, where 1 is the maximum); conditions: HepG2 Attagene TRANS GAL4-LXRb reporter, mRNA
Summary of the method: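 HepG2 cells transiently transfected with GAL4-UAS reporter units for chimeric NR-Gal4 proteins, dosed for 24 h. Reporter transcripts measured by RT-PCR and capillary electrophoresis; gain-of-signal fitting relative to DMSO.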

[3] = ATG_M_32_TRANS: Attagene TRANS-FACTORIAL HepG2 Assay for M32 Transcription Factor (Internal Marker) (AID 2282984; active = hit-call score of the fitted dose curve at least 0.9, where 1 is the maximum); conditions: HepG2 Attagene TRANS M32 internal marker reporter
Summary of the method: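 HepG2 cells transiently transfected with GAL4-UAS reporter units, dosed for 24 hours. Reporter mRNA quantified by RT-PCR, 6-FAM labelling, HpaI digestion and capillary electrophoresis; internal-marker signal fitted upward relative to DMSO.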

[4] = target: Transcriptional activator Myb (Homo sapiens) (UniProt P10242); assay: ATG_Myb_CIS: Attagene CIS-FACTORIAL HepG2 Assay for human Myeloblastosis (Myb) Proto-Oncogene Transcription Factor (AID 2282986); conditions: HepG2 Attagene CIS-FACTORIAL Myb reporter transcription; actives raise or lower the signal
Summary of the method: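 In this HepG2 transient-transfection format, cis-regulated reporter mRNA is quantified 24 h post-dosing by RT-PCR with capillary electrophoresis, fitted bidirectionally to DMSO baseline.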

[5] = target: Nuclear respiratory factor 1 (Homo sapiens) (UniProt Q16656); assay: ATG_NRF1_CIS: Attagene CIS-FACTORIAL HepG2 Assay for human Nuclear Respiratory Factor 1 (NRF1) Orphan Gene (AID 2282987); conditions: HepG2 NRF1 cis-element reporter, Attagene multiplex; actives raise or lower the signal
Summary of the method: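 Using DMSO as baseline, gain- or loss-of-signal was fitted for reporter mRNA levels in HepG2 cells transiently transfected with cis-regulated reporter units. Samples were taken 24 h after dosing and read by RT-PCR with capillary electrophoresis.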

[6] = ATG_NFI_CIS: Attagene CIS-FACTORIAL HepG2 Assay for human Nuclear Factor I (NFI) (AID 2282989); conditions: HepG2 cis-regulatory reporter, NFI response element transcription; actives raise or lower the signal
Summary of the method: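 Endogenous TF activity in HepG2 cells transiently transfected with cis-element-driven multiplexed reporter units, read 24 h after dosing. Reporter mRNA quantified by RT-PCR, 6-FAM labelling, HpaI digestion and capillary electrophoresis; bidirectional fit versus DMSO.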

[7] = target: Myc proto-oncogene protein (Homo sapiens) (UniProt P01106); assay: ATG_Myc_CIS: Attagene CIS-FACTORIAL HepG2 Assay for human Myelocytomatosis (Myc) Proto-Oncogene Transcription Factor (AID 2282990); conditions: HepG2, Attagene cis-reporter transcription factor activity; actives raise or lower the signal
Summary of the method: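 Fluorescence intensity of reporter-specific cDNA fragments, separated by capillary electrophoresis, gives the signal. Transfected HepG2 cells carrying cis-promoter reporter constructs are incubated with compound for 24 h; DMSO serves as baseline.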

[8] = ATG_NF_kB_CIS: Attagene CIS-FACTORIAL HepG2 Assay for human Nuclear Factor Kappa B (NF-kB) (AID 2282991); conditions: HepG2 Attagene cis-factorial NF-kB reporter mRNA; actives raise or lower the signal
Summary of the method: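 Endpoint from a 52-component multiplexed HepG2 reporter panel: cis-regulated transcription units transiently transfected, 24 h dosing, reporter mRNA quantified by RT-PCR and capillary electrophoresis, scored as increase or decrease against DMSO.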

[9] = ATG_NRF2_ARE_CIS: Attagene CIS-FACTORIAL HepG2 Assay for human Nuclear Factor Erythroid 2 Related Factor 2 (NFR2) response to Antioxidant Response Elements (ARE) (AID 2282992); conditions: HepG2 Attagene ARE/NRF2 reporter, transcription factor activity; actives raise or lower the signal;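 as to AC50: reporter mRNA level measured by RT-PCR and capillary electrophoresis fluorescence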
Summary of the method: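 Multiplexed reporter mRNA profiling in HepG2 after a 24 h chemical exposure. Curves fitted in both directions relative to DMSO negative control.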

[10] = ATG_Oct_MLP_CIS: Attagene CIS-FACTORIAL HepG2 Assay for human Octamer-Binding Transcription Factor (Oct) (AID 2282993); conditions: HepG2 Attagene cis-factorial Oct reporter, mRNA; actives raise or lower the signal
Summary of the method: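 HepG2 cells transiently transfected with cis-element-driven reporter transcription units (endogenous TF activity); 24 h compound exposure. Reporter mRNA quantified by RT-PCR, 6-FAM labelling, HpaI digestion and capillary electrophoresis; bidirectional fit versus DMSO baseline.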

[11] = target: Cellular tumor antigen p53 (Homo sapiens) (UniProt P04637); assay: ATG_p53_CIS: Attagene CIS-FACTORIAL HepG2 Assay for human p53 Transcription Factor (AID 2282994); conditions: HepG2 p53 cis-element reporter, Attagene mRNA; actives raise or lower the signal
Summary of the method: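 Multiplexed reporter mRNA assay in human HepG2 liver cells; cis-regulated units report endogenous factor activity. Values come from bidirectional curve fitting against DMSO negative control after 24 h treatment.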

[12] = target: Nuclear receptor subfamily 4 group A member 2 (Homo sapiens) (UniProt P43354); assay: ATG_NURR1_TRANS: Attagene TRANS-FACTORIAL HepG2 Assay for human Nuclear Receptor Related Protein 1 (NURR1) (AID 2282985; active = hit-call score of the fitted dose curve at least 0.9, where 1 is the maximum); conditions: HepG2 Attagene TRANS reporter, mRNA readout
Summary of the method: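 HepG2 cells transiently transfected with NURR1-Gal4 chimera and GAL4-UAS reporter units; after 24 hr compound exposure, reporter mRNA quantified by RT-PCR and capillary electrophoresis; gain of signal fitted against DMSO.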

[13] = BSK_3C_uPAR: BioMAP Diversity Plus: 3C Assay for Urokinase-type plasminogen activator receptor (uPAR) Biomarker Activity (AID 2282998); conditions: BioMAP 3C HUVEC, uPAR biomarker ELISA; actives raise or lower the signal
Summary of the method: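 Primary human umbilical vein endothelial cells, 3C system; surface uPAR measured by ELISA 24 h after dosing. Cytotoxicity via SRB total protein in parallel cultures; bidirectional fit against DMSO.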

[14] = BSK_3C_VCAM1: BioMAP Diversity Plus: 3C Assay for Vascular cell adhesion molecule 1 (VCAM1) Biomarker Activity (AID 2282999); conditions: BioMAP 3C HUVEC, VCAM1 ELISA, cytokine-stimulated; actives raise or lower the signal
Summary of the method: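 Human umbilical vein endothelial cells (3C system), biomarker read by ELISA 24 h after dosing; bidirectional fit against DMSO baseline. Cytotoxicity tracked by SRB total-protein staining in parallel cultures at biomarker time.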

[15] = target: Oxysterols receptor LXR-alpha (Homo sapiens) (UniProt Q13133); assay: ATG_LXRa_TRANS: Attagene TRANS-FACTORIAL HepG2 Assay for human Liver X Receptor alpha (LXRa) (AID 2282980; active = hit-call score of the fitted dose curve at least 0.9, where 1 is the maximum); conditions: HepG2 Attagene TRANS reporter, LXRa transactivation
Summary of the method: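 HepG2 cells were transiently transfected with multiplexed reporter units driven by chimeric LXRa–GAL4 fusion proteins, then dosed for 24 h. Reporter mRNA was quantified by RT-PCR, fluorescent labelling and capillary electrophoresis; gain of signal fitted against DMSO baseline.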

[16] = ATG_M_06_TRANS: Attagene TRANS-FACTORIAL HepG2 Assay for M06 Transcription Factor (Internal Marker) (AID 2282983; active = hit-call score of the fitted dose curve at least 0.9, where 1 is the maximum;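 also: reporter transcript level by RT-PCR then capillary electrophoresis fluorescence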); conditions: HepG2 Attagene TRANS M06 internal marker reporter
Summary of the method: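 HepG2 cells transiently transfected with multiplexed GAL4-UAS reporter transcription units; after 24 h compound exposure, reporter mRNA measured by RT-PCR, FAM-labelled primer extension, HpaI digestion and capillary electrophoresis. Gain-of-signal fitted versus DMSO baseline; background control readout.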

[17] = target: Bile acid receptor (Homo sapiens) (UniProt Q96RI1); assay: ATG_FXR_TRANS: Attagene TRANS-FACTORIAL HepG2 Assay for Farnesoid X Receptor (FXR) (AID 2282979; active = hit-call score of the fitted dose curve at least 0.9, where 1 is the maximum;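 also: hits raise reporter mRNA above DMSO so AC50 marks FXR activation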); conditions: HepG2 Attagene TRANS FXR-GAL4 reporter transcription
Summary of the method: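 HepG2 cells transiently transfected with reporter constructs in which a chimeric FXR-GAL4 protein drives a GAL4-UAS reporter; 24 h compound exposure. Reporter mRNA measured by RT-PCR, FAM labelling, HpaI digestion and capillary electrophoresis; gain-of-signal versus DMSO.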

[18] = target: Hepatocyte nuclear factor 4-alpha (Homo sapiens) (UniProt P41235); assay: ATG_HNF4a_TRANS: Attagene TRANS-FACTORIAL HepG2 Assay for human Hepatocyte Nuclear Factor 4 alpha (HNF4a) (AID 2282982; active = hit-call score of the fitted dose curve at least 0.9, where 1 is the maximum); conditions: HepG2 HNF4a transactivation reporter, mRNA readout
Summary of the method: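 HepG2 cells transiently transfected with HNF4a-Gal4 chimera and GAL4-UAS reporter units, dosed for 24 h. Reporter mRNA measured by RT-PCR, fluorescent primer extension and capillary electrophoresis; gain-of-signal fitted relative to DMSO.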

Measured: AC50

Chain of Nuclear receptor subfamily 4 group A member 2 (Homo sapiens) (P43354 whole entry, looked up, the tested form may be a part): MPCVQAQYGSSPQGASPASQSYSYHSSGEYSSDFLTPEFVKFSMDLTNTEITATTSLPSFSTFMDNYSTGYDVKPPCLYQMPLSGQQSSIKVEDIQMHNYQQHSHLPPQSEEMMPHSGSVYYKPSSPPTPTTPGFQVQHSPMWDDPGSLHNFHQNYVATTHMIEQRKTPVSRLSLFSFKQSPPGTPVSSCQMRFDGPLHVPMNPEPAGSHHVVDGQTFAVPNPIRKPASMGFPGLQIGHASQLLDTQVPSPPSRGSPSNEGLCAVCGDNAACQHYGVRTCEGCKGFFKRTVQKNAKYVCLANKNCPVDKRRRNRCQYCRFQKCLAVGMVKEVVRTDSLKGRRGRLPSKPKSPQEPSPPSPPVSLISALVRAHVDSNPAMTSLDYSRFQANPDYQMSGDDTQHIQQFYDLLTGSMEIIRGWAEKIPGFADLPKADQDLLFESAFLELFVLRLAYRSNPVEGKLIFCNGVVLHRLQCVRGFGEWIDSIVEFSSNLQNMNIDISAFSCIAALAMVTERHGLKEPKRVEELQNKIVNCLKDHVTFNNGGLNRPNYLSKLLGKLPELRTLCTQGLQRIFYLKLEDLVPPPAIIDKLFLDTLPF
Chain of Glucocorticoid receptor (Homo sapiens) (P04150 whole entry, looked up, the tested form may be a part): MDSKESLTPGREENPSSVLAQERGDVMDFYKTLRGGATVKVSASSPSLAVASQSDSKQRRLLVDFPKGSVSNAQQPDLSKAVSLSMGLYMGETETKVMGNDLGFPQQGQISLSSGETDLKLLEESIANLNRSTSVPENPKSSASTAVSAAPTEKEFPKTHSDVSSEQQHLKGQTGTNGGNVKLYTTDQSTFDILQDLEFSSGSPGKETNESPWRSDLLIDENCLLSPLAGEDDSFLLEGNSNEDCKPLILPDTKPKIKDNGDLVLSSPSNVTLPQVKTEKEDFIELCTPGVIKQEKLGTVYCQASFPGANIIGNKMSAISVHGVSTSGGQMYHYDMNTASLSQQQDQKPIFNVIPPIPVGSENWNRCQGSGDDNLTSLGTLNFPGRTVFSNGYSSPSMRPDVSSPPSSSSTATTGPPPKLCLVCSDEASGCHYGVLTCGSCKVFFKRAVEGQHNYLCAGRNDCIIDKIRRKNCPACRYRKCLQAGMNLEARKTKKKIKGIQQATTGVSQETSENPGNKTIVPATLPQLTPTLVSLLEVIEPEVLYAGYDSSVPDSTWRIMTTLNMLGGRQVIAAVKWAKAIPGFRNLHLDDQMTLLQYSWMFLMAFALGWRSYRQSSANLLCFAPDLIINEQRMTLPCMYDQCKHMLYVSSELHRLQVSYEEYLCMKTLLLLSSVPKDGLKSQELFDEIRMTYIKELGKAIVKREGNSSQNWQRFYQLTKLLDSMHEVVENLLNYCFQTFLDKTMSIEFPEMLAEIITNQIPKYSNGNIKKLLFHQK
Chain of Transcriptional activator Myb (Homo sapiens) (P10242 whole entry, looked up): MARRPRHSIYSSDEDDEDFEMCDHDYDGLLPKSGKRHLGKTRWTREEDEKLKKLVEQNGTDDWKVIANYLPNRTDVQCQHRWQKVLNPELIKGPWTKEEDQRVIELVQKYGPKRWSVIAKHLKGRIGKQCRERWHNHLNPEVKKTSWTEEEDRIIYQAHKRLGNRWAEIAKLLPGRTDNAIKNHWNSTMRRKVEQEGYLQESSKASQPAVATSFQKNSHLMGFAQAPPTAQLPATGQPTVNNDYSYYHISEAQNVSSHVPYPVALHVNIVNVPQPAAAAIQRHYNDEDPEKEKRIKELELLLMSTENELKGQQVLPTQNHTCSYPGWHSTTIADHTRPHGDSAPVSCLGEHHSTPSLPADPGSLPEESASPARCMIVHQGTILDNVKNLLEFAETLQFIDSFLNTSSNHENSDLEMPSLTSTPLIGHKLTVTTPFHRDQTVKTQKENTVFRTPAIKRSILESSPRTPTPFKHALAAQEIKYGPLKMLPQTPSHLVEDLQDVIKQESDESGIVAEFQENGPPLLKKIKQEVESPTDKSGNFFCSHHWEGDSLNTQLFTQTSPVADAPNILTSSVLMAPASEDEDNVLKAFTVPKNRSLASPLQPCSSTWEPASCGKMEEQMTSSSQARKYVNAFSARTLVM
Chain of Bile acid receptor (Homo sapiens) (Q96RI1 whole entry, looked up, the tested form may be a part): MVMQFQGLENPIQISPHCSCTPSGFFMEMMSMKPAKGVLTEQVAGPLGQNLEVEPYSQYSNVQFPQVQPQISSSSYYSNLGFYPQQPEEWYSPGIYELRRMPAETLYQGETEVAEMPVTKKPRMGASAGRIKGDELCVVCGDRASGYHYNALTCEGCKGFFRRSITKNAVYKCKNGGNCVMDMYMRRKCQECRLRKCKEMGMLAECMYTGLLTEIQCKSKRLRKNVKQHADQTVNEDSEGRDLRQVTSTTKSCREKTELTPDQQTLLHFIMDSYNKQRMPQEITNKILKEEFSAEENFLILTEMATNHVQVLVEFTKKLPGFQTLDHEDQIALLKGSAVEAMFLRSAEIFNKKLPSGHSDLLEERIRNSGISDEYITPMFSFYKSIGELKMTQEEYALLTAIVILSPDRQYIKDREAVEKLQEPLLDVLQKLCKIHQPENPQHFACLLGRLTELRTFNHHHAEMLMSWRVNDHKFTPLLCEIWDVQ
Chain of Oxysterols receptor LXR-beta (Homo sapiens) (P55055 whole entry, looked up, the tested form may be a part): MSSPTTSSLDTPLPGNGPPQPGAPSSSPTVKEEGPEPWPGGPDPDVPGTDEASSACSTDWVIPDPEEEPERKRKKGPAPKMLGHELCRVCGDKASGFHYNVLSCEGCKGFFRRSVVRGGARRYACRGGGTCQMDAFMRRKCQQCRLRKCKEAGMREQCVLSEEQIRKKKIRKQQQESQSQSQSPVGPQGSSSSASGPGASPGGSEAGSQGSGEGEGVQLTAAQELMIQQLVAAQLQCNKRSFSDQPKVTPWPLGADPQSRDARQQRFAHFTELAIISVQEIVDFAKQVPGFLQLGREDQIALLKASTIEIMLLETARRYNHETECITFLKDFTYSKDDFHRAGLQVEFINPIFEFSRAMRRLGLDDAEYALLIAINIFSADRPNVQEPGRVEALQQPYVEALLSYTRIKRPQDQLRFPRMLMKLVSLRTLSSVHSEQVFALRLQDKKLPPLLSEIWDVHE
Chain of Cellular tumor antigen p53 (Homo sapiens) (P04637 whole entry, looked up): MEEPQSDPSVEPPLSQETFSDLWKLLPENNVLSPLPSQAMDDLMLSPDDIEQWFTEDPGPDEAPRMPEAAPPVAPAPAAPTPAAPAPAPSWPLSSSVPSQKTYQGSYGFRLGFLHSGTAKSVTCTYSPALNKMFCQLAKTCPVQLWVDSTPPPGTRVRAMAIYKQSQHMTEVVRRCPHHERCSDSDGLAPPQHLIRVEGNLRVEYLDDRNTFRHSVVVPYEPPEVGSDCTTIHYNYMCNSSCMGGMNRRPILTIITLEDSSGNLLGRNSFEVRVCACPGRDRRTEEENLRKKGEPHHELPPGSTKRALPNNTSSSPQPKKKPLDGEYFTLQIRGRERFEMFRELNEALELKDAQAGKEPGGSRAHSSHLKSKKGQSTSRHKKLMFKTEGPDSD
Chain of Nuclear respiratory factor 1 (Homo sapiens) (Q16656 whole entry, looked up): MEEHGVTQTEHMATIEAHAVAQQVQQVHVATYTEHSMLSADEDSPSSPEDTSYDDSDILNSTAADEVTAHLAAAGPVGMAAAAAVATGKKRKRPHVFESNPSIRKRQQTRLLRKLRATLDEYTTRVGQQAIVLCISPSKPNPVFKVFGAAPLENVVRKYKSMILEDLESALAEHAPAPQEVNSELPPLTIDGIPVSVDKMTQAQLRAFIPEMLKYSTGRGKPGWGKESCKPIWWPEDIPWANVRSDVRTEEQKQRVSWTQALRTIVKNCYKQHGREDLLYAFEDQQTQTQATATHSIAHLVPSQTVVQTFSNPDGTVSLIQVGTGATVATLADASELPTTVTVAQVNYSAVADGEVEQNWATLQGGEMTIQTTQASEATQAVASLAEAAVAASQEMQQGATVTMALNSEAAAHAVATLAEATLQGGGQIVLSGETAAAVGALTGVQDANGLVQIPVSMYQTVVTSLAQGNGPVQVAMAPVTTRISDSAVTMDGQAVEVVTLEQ
Chain of Myc proto-oncogene protein (Homo sapiens) (P01106 whole entry, looked up, the tested form may be a part): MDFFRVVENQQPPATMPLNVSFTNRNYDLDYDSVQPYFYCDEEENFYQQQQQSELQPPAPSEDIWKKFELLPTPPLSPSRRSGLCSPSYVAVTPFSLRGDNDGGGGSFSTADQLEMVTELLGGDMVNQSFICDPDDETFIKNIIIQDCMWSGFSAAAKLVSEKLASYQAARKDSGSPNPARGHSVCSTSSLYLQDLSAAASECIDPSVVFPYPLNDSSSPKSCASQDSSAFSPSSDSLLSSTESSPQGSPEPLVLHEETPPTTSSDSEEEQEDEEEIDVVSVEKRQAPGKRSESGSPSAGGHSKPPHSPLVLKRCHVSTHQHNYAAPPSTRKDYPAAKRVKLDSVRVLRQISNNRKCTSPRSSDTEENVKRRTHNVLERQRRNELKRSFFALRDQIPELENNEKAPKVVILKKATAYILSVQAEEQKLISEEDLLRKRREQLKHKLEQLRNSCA
Chain of Oxysterols receptor LXR-alpha (Homo sapiens) (Q13133 whole entry, looked up, the tested form may be a part): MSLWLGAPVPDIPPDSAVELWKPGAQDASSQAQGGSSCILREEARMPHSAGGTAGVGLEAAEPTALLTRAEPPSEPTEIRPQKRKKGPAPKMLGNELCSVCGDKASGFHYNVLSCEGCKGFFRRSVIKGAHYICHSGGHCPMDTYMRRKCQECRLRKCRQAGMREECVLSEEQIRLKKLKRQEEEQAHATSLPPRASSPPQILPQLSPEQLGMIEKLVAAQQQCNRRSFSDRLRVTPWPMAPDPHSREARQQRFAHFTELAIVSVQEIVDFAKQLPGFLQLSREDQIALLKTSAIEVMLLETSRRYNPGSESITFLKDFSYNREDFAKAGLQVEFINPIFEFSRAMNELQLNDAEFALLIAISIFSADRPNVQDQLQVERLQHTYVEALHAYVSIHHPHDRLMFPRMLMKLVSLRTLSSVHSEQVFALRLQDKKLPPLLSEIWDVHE

O=C(OCc1ccccc1)c1ccccc1O
active: [6] 178 µM | [9] 64.4 µM | [11] 145 µM
inactive: [1] | [2] | [3] | [4] | [5] | [7] | [8] | [10]

C#C[C@]1(O)CC[C@H]2[C@@H]3CCc4cc(O)ccc4[C@H]3CC[C@@]21C
inactive: [1] | [2] | [3] | [12] | [4] | [5] | [6] | [7] | [8] | [9] | [10] | [11] | [14]
active: [4] 156 µM and 172 µM | [5] 152 µM and 138 µM | [6] 26.4 µM and 72.3 µM and 48.5 µM | [7] 146 µM and 61.6 µM | [8] 162 µM | [9] 187 µM | [10] 27.1 µM [middle of 4 runs] | [11] 30 µM [middle of 4 runs] | [13] 6.34 µM

CC(C)COC(=O)c1ccccc1O
not listed: [2] | [12] | [13] | [14] | [17] | [18]
inactive: all other assays above

CCCO[Si](OCCC)(OCCC)OCCC
not listed: [2] | [4] | [8] | [15] | [16] | [17] | [18]
inactive: all other assays above

CC1=CCC(C(C)(C)O)CC1 (centres undefined)
not listed: [1] | [2] | [3] | [13] | [14] | [15] | [18]
inactive: all other assays above

CC(O)COCC(C)O (centres undefined)
not listed: [1] | [12] | [13] | [14] | [15] | [16] | [18]
inactive: all other assays above

Cc1ccccc1S
active: [6] 74 µM | [7] 45 µM | [9] 24.5 µM | [10] 98.5 µM
inactive: [17] | [18] | [4] | [5] | [8]

CCC(=O)OC/C=C(\C)CCC=C(C)C
inactive: [1] | [4] | [5] | [6] | [7] | [8] | [9] | [10] | [11]

CC(=O)CCC(=O)O
inactive: [1] | [3] | [4] | [5] | [6] | [7] | [9] | [10]

From PubChem BioAssay (EPA / NIEHS)
